Pf growth 48h: Primary qHTS for delayed death inhibitors of the malarial parasite plastid, 48 hour incubation; P. falciparum luciferase growth in erythrocytes, 48 h; Potency, µM (series often up to 28.7 µM), inactives show at the highest dose activity change, negative = inhibition, most hits filed as inhibitors; hit rate 5.9% among 310,000; AID 504832, 2011; further: on the % scale 0 is the no-effect control and ±100 the full control effect
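Parasite viability was followed by luminescence of a genomically integrated firefly luciferase. Cultures held 0.1% parasitemia at 2% hematocrit (final), incubated under 5% CO2 at 37 C.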
SARS PLpro yeast: qHTS of Yeast-based Assay for SARS-CoV PLP; hit rate 0.19% among 330,000; Potency, µM (titrated, usually from 32.9 µM), inactives show top-dose activity, positive = growth rescue, hits mostly activators; S. cerevisiae expressing SARS-CoV PLpro, growth rescue; calls by dose curve; further: 0% is about no effect; nearly all actives have a fitted effect of over 55% in size
Sm TGR inh: qHTS Assay for the Inhibitors of Schistosoma Mansoni Peroxiredoxins; hit rate 3% among 360,000; purified TGR, DTNB reduction, TNB absorbance 405 nm; Potency, µM (series often up to 114 µM), for the others: top-dose activity change, negative = inhibition, most hits filed as inhibitors; further: on the % scale 0 is the no-effect control and ±100 the full control effect; nearly all actives have a fitted effect of over 60% in size
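Kinetic colorimetric format: TGR-catalysed, NADPH-driven DTNB reduction monitored via TNB absorbance. Enzyme dispensed at 20 nM; compound exposure 15 min at room temperature before reaction start.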
AmpC inh no detg: qHTS Inhibitors of AmpC Beta-Lactamase (assay without detergent) | P00811 | AmpC nitrocefin hydrolysis, absorbance 480 nm, 0.0001% Triton | Potency, µM (series often up to 57.1 µM), for inactives: at the top dose activity change, negative = inhibition, most hits filed as inhibitors | hit rate 0.52% among 330,000;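 further: plate controls were no compound for no effect and no enzyme for full effect; nearly all actives have a fitted effect of over 20% in size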
Target sequence (P00811 whole entry, looked up): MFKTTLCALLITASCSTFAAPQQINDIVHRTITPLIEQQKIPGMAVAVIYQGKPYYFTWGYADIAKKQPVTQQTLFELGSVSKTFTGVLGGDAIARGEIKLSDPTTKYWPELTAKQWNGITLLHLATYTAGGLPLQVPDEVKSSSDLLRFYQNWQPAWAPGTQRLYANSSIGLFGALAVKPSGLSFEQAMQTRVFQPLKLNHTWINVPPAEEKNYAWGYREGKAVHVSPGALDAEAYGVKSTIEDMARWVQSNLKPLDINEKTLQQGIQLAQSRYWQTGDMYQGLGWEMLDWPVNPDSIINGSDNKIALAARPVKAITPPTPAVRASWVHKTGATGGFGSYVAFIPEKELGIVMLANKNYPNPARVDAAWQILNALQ
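20 mM phosphate pH 7.0 + 0.01% (detergent screen) or 0.0001% Triton X-100; 5.3 nM AmpC reagent; cpd preinc 15 min RT; nitrocefin (800 uM stock) to start; A480 q20 s × 4 min; Activity was normalised to no-enzyme and no-compound control wells.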
AmpC detergent: qHTS Inhibitors of AmpC Beta-Lactamase (assay with detergent); P00811; AmpC hydrolysis of nitrocefin, absorbance 480 nm, 0.01% Triton; Potency, µM (titrated, usually from 114 µM), without a hit: at the top dose activity change, negative = inhibition, most hits filed as inhibitors; hit rate 0.041% among 370,000; AID 485294, 2010;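 further: 0% = no-compound wells and -100% = no-enzyme wells; nearly all actives have a fitted effect of over 25% in size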
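AmpC (5.3 nM in the dispensed reagent) in 20 mM phosphate pH 7.0 with 0.01% (detergent screen) or 0.0001% Triton X-100 was preincubated with compounds for 15 min at room temperature. Nitrocefin was then added from an 800 uM solution, and hydrolysis was followed at 480 nm.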
Pf growth 96h: Primary qHTS for delayed death inhibitors of the malarial parasite plastid, 96 hour incubation | P. falciparum luciferase reporter growth, 96 h | Potency, µM (titrated, usually from 28.7 µM), for the others: at the top dose activity change, negative = inhibition, actives largely listed as inhibitors | hit rate 6.9% among 320,000 | AID 504834, 2011; further: on the % scale 0 is the no-effect control and ±100 the full control effect
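Two parasite generations (96 h, 37 C, 5% CO2) of compound exposure in infected erythrocytes (0.05% parasitemia, 2% hematocrit). Luciferase-reporter P. falciparum; decreased luminescence indicates inhibited growth, aimed at apicoplast-acting delayed death.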
Numbers without * were called inactive; ? = inconclusive; / = no result given; [ ] = dose if it differs, or a comment. The list is not random: actives were taken first. Their share in the collection is about 12%. Unless noted, the call rests on the fitted dose curve; in most records, active means well fitted curve in the direction sought with a large enough effect; inconclusive means small, poorly fitted or top-dose-only effect, or another doubt; inactive means no such curve, though single readings can be large; an effect the other way counts as inactive or inconclusive. Potency means the concentration at half of the fitted maximal effect.

SMILES	Pf growth 48h	SARS PLpro yeast	Sm TGR inh	AmpC inh no detg	AmpC detergent	Pf growth 96h
COc1ccc(OC)c(NC(=O)C2CCN(S(=O)(=O)c3c(C)noc3/C=C/c3ccc(C)cc3)CC2)c1	/	/	5%	/	26%	/
Cc1sc2nc(SCC(=O)N(C)c3ccccc3)n(C)c(=O)c2c1C	8.3µM*	5%	1%	0%	3%	-3%
CCOc1cc(C#N)c(NC(=O)Cn2nnc3ccccc32)cc1OCC	6%	1%	4%	-18%	-2%	5.9µM*
CCN1CCC(N(Cc2ccc3c(c2)OCO3)C(=O)Nc2cc(Cl)ccc2C(=O)OC)CC1	/	/	4%	/	16%	/
COc1ccc(CCNC(=O)C2CCN(c3ncnc4c3nc3n4CCCCC3)CC2)c(OC)c1	/	/	1%	/	7%	/
CSc1ccccc1NC(=O)c1csc(C)c1	36%	0%	-4%	-10%	3%	10µM*
O=C(CSc1nnc(-c2cccs2)n1-c1cccc(Cl)c1)c1cccc2c1OCCO2	/	-2%	-9%	-29%	-14%	4%
Cc1cc(N=Nc2ccc(Cl)cc2)cc(CN2CCOCC2)c1O	4.7µM*	-5%	?	63%	-3%	2.3µM*
CCN(CC)CCNC(=O)c1ccc2c(c1NCCO)C(=O)c1ccccc1C2=O	2.6µM*	-1%	-34%	23%	?	4.7µM*
Fc1ccc(C(c2nnnn2C2CCCC2)N2CCN(Cc3ccccc3)CC2)cc1 (centres undefined)	9.3µM*	1%	?	18%	-14%	/
COc1cc(-c2cc(-c3ccc(O)cc3)nc(N)c2C#N)ccc1O	?	-1%	9%	195%	6%	5.9µM*
Cc1ccc(NC(=O)c2cc(NC(=O)c3ccco3)ccc2N2CCOCC2)cc1	-11%	-2%	1%	-6%	-2%	-1%
FC(F)(F)c1cnc(N2CCCN(C(=S)Nc3ccccc3)CC2)c(Cl)c1	1.7µM*	-2%	-6%	-8%	-7%	1.9µM*
CCCS(=O)(=O)N1CCC(C(=O)NCCN(C)Cc2ccccc2)CC1	18%	-1%	5%	-2%	-11%	15µM*
CCOc1cc(C2C(C#N)=C(N)Oc3n[nH]c(CC)c32)ccc1OCCN1CCOCC1 (centres undefined)	?	-3%	-22%	21%	-2%	9.3µM*
CCN(CC)S(=O)(=O)c1ccc2[nH]cc(C(=O)NC3CC3)c(=O)c2c1	-7%	-1%	-7%	-9%	-4%	0.47µM*
O=C(CSc1nnc2scc(-c3ccccc3)n12)c1ccc2c(c1)OCCO2	/	2%	0%	-51%	?	2.1µM*
Cc1cc(C)c2c(=O)[nH]c(SCC(=O)Nc3ccccc3)nc2n1	/	-2%	4%[11.4 µM]	-10%	?	/
Cc1ccc(Cl)cc1N1CCN(S(=O)(=O)c2ccc3c(c2)NC(=O)C(C)C(=O)N3)CC1 (centres undefined)	-2%	0%	79µM*	11µM*	-5%	?
CC(C)CN(C(=O)COC(=O)c1ccc(Br)cc1)c1c(N)n(Cc2ccccc2)c(=O)[nH]c1=O	?	1%	-3%	-18%	?	?
O=C(Cn1ncc2c([nH]c3ccccc32)c1=O)NCCCN1CCN(c2ccc(F)cc2)CC1	/	/	9%	/	2%	/
COC1CCN(Cc2c(C(=O)N3C[C@@H](C)O[C@@H](C)C3)nc3ccc(Cl)cn23)CC1	3%	-2%	7%	20%	1%	-25%
Cc1ccc(N2CCN(S(=O)(=O)c3ccc4oc(=O)c5ncn(C)c5c4c3)CC2)c(C)c1	/	/	7%	/	3%	/
Cn1cccc1Cc1nnc(SCC(=O)Nc2ccccc2F)n1CCc1ccccc1	13µM*	-11%	-26%	25%	?	-2%
Cc1cccc(-n2c(SCC(=O)N3CC(=O)Nc4ccccc43)nc3ccccc3c2=O)c1	13µM*	1%	/	3%	2%	?
SMILES	Pf growth 48h	SARS PLpro yeast	Sm TGR inh	AmpC inh no detg	AmpC detergent	Pf growth 96h
CCOCCCN1C(=O)CN(C2CCC(C)CC2)C(=O)C1c1ccc(C)cc1 (centres undefined)	?	-2%	1%	78%	?	-14%
N#Cc1cccc(NC(=O)CSc2sc3c(O)cc(=O)[nH]c3c2C#N)c1	13%	-9%	-46%	-38%	2%	6%
COc1ccc(CN(C)CC(=O)N(C)CC(=O)Nc2ccccc2Br)cc1F	?	0%[6.58 µM]	-28%	-4%	3%	-16%
COc1ccc(/C=N/NC(=O)c2cc(C)oc2C)cc1OCc1ccccc1	-15%	-4%	5%	-21%	-11%	-16%
Clc1cccc(CN2CCN(Cc3nc(CCc4ccccc4)no3)CC2)c1	4%	0%	1%	125%	0%	?
COc1ccc(S(=O)(=O)N2Cc3ccccc3CC2C(=O)Nc2cccc(C)c2)cc1OC (centres undefined)	/	/	4%	/	23%	/
CCC(C)NC(=O)CCc1c(C)nc2c(c(C)nn2-c2ccc(C)cc2)c1C (centres undefined)	/	/	1%	/	12%	/
COc1ccc(CNC(=O)C(=O)NCC(c2ccco2)S(=O)(=O)c2cccs2)cc1 (centres undefined)	/	/	18µM*	/	-1%	/
CC(=O)NCCNC(=O)c1ccc(NC2=NC3CS(=O)(=O)CC3S2)cc1 (centres undefined)	0%	-5%	0%	-8%	-4%	12%
O=C(NCc1ccc(/C=c2\sc3n(c2=O)CCN=3)o1)C(=O)Nc1ccccc1	18%	0%	35µM*	-10%	-5%	20%
O=C(CN1CCN(S(=O)(=O)c2ccccc2)CC1)N1CCc2ccccc21	?	-4%	-10%	8%	0%	12µM*
CS(=O)(=O)N(CC(=O)NCCSCc1c(F)cccc1Cl)c1ccc2c(c1)OCO2	12µM*	-12%	0%	34%	?	-1%
COc1ccc(/C(C)=N\Nc2nc(-c3ccccc3)cc(=O)[nH]2)cc1	0.93µM*	3%	-5%	-28%	-7%	0.59µM*
